# Experimental data from PubChem BioAssay (Tox21).
# Results filed as inconclusive are left out. The source made the active and inactive calls. Calls come from the whole dose curve; as a rule, active = well fitted cell-killing curve with a large enough effect in the repeat runs; inconclusive = weak or mixed curves, or effect the other way; inactive = flat fitted curve, though single readings scatter.
# Assay: qHTS RealTime-Glo MT Cell Viability Assay in HepG2 cells - 0 hour (AID 1224889); note: nearly all actives have a fitted effect of over 50% in size
# Conditions: RealTime-Glo luminescence; series mostly up to 76.8 µM; activity change, negative = cytotoxicity: at the top concentration
# Source text: U.S. Tox21 Program National Center for Advancing Translational Sciences [NCATS] NIH Chemical Genomics Center [NCGC] U.S. Environmental Protection Agency [EPA] National Institutes of Environmental Health Sciences [NIEHS] National Toxicology Program [NTP] U.S. Food and Drug Administration [FDA] Tox21 Assay Overview: Measure of cell viability is critical in the cell-base assay. Analysis of cell viability is necessary for the characterization of cell responses to cytotoxic drugs and environmental stress. A RealTime-Glo MT Cell Viability Assay to monitor cell viability in real time of continues cell culture during 40 hours of compound treatment was used to screen Tox21 10K library compounds in HepG2 cells. The RealTime-Glo MT Cell Viability Assay is a nonlytic, homogeneous, bioluminescent method to measure cell viability in real time using a simple, plate-based method. The assay involves adding NanoLuc luciferase and a cell-permeant prosubstrate to cells in culture. Viable cells reduce the proprietary prosubstrate to generate a substrate for NanoLuc luciferase. This substrate diffuses from cells into the surrounding culture medium, where it is rapidly used by the NanoLuc Enzyme to produce a luminescent signal. The signal correlates with the number of viable cells, making the assay well suited for cytotoxicity studies.
# Tox21 Assay Protocol Summary: The mixture of HepG2 cell suspension and reagents were dispensed at 600cells/6 ul/well in 1536-well tissue culture treated black solid bottom plates using a Multidrop dispenser. After the assay plates were incubated at a 37 C/5% CO2 incubator for 5 hours, 23 nL of compounds dissolved in DMSO, positive and negative controls was transferred to the assay plate by a pintool work station. The plates were incubated at 37 C for 40 hours. The luminescence intensity were measured at 0h, 8h, 16h, 24h, 32h and 40h time points using ViewLux plate reader during compound treatment.
# % is set by controls: 0 for no effect and ±100 for the full control effect; potency is the fitted concentration of half-maximal effect.
Compound,"activity change, negative = cytotoxicity",Potency
CC(C)(COC(=O)c1ccccc1)COC(=O)c1ccccc1,-1.78% (inactive),
Cc1oc2c(NC(=O)c3c(Cl)cccc3Cl)cccc2c1C(C)(C)O,-17.5% (inactive),
N=c1ccn2c(n1)O[C@H]1[C@H](O)[C@@H](CO)O[C@H]12,-0.0277% (inactive),
C[Si](C)(CCCN)O[Si](C)(C)CCCN,0.0553% (inactive),
COC(C)(C)CCO,6.82% (inactive),
C1CCCNCCC1,-10.9% (inactive),
CCC(C)(C)CC,-2.02% (inactive),
CCCCCCCCCCCCCCCCCCOS(=O)(=O)O,-8.07% (inactive),
NCC(=O)O,5.3% [at 15.8 µM] (inactive),
CNCCCN1c2ccccc2CCc2ccccc21,28.4% [at 35.3 µM] (inactive),
O[C@@H](COc1cccc2ncccc12)CN1CCN(C2c3ccccc3[C@@H]3[C@H](c4ccccc42)C3(F)F)CC1 (stereo not given in full),-7.29% [at 35.3 µM] (inactive),
CCCCCCCN,-1.45% (inactive),
CCCCC(CC)CN1C(=O)C2C3C=CC(C3)C2C1=O (stereo not given),-26.4% (inactive),
C/C=C/C=C/CO,-8.74% (inactive),
Cc1nn(C)c(Oc2ccccc2)c1/C=N/OCc1ccc(C(=O)OC(C)(C)C)cc1,-1.34% (inactive),
Cn1c(=O)cc(Oc2ccc(F)cc2F)c2cnc(NCC(C)(C)O)nc21,-3.09% (inactive),
O=S(c1cc(Cl)cc(Cl)c1O)c1cc(Cl)cc(Cl)c1O,-24.2% [at 35.3 µM] (inactive),
CCCCc1nc2cccnc2n1Cc1ccc(-c2ccccc2-c2nnn[nH]2)cc1,,24.5 µM (active)
CN(C)c1ccc(CCO)cc1,5.91% (inactive),
O=C(O)CNCC(=O)O,-5.44% [at 6.97 µM] (inactive),

Compound,"activity change, negative = cytotoxicity",Potency
CCOC(=O)C(O)c1ccccc1 (stereo not given),8.12% [at 35.3 µM] (inactive),
O=[N+]([O-])c1ccc2[nH]ncc2c1,17.7% (inactive),
CCCCOC(=O)CCCCCCCC(=O)OCCCC,2.77% (inactive),
CN(C)c1ccc(C(c2ccccc2)c2ccc(N(C)C)cc2)cc1,1.41% (inactive),
Cc1c(N)cccc1[N+](=O)[O-],4.19% (inactive),
NCC(=O)CCC(=O)O,8.82% [at 35.3 µM] (inactive),
O=C(CS)Nc1ccccc1,-18.3% [at 35.3 µM] (inactive),
Nc1ccccc1S(=O)(=O)c1ccccc1,1% (inactive),
CC(=O)c1ccc2c(c1)N(CCCN1CCC(CCO)CC1)c1ccccc1S2,11.1% [at 35.3 µM] (inactive),
COc1ccc(C(=O)N2CCN(CC(=O)N3CCOCC3)CC2)cc1,12.2% [at 35.3 µM] (inactive),
Cc1cc(N)c2cc(NC(=O)Nc3ccc4nc(C)cc(N)c4c3)ccc2n1,-1.98% [at 35.3 µM] (inactive),
CC(C)(O)c1ccc(CNC(=O)c2cccnc2Oc2ccc(F)cc2)cc1,-2% (inactive),
CC(C)O.CC(C)O.CCOC(=O)/C=C(\C)O.CCOC(=O)/C=C(\C)O.[Ti],0.784% (inactive),
CCOc1ccc(N=Nc2ccc(/C=C/c3ccc(N=Nc4ccc(OCC)cc4)cc3S(=O)(=O)O)c(S(=O)(=O)O)c2)cc1,-13.6% (inactive),
CCCCC/C=C\C/C=C\CCCCCCCC(=O)NC(C)c1ccccc1 (stereo not given),-19.1% [at 35.3 µM] (inactive),
O=C(Nc1ccc(S(=O)(=O)N2CCOCC2)cc1)c1cc(Cl)ccc1NS(=O)(=O)c1ccc(Cl)s1,,9.52 µM (active)
CC1CCC(=O)C1=O (stereo not given),12.1% (inactive),
C=CC1CC2C=CC1C2 (stereo not given),2.44% (inactive),
COc1cc2nc(Cl)nc(N)c2cc1OC,5.66% [at 35.3 µM] (inactive),
CCOC(=O)COC(=O)c1cc(Oc2ccc(C(F)(F)F)cc2Cl)ccc1[N+](=O)[O-],-0.336% (inactive),
